Data reported in PubChem BioAssay (Tox21).
Inconclusive results are not listed. Values without a mark were called inactive. Calls follow the shape of the dose curve; as a rule, active = well fitted cell-killing curve with a large enough effect in the repeat runs; inconclusive = weak or mixed curves, or effect the other way; inactive = no such curve, though single readings can be large or run the other way.

Assay: qHTS assay to identify small molecule agonists of the RXR signaling pathway - cell viability counter screen (AID 1159529); also: nearly all actives have a fitted effect of over 50% in size
Conditions: RXR-alpha-bla HEK293T viability, CellTiter-Glo, 16 h; series mostly up to 76.8 µM; activity change, negative = cytotoxicity: at the top concentration
Text: National Center for Advancing Translational Sciences [NCATS]
NIH Chemical Genomics Center [NCGC]
U.S. Environmental Protection Agency [EPA]
National Institutes of Environmental Health Sciences [NIEHS]
National Toxicology Program [NTP]
U.S. Food and Drug Administration [FDA]
The Retinoid X receptor (RXR), a nuclear hormone receptor expressed in liver, spleen, placenta, epidermis, central nervous system. These receptors are able to form homo and heterodimers with other nuclear receptors and due to this heterodimerizing ability, RXR functions as master regulators producing diverse physiological effects. Three subtypes of RXR exist; alpha, beta and gamma. Retinoid X receptor alpha (RXR-alpha) has potential roles in metabolic signaling pathways, skin alopecia, dermal cysts, cardiac development, insulin sensitization etc. Therefore screening environmental chemicals on RXR-alpha signaling can be used for the studies focused on such therapeutic applications. For quantification of RXR-alpha ligands signaling, GeneBLAzer RXR alpha-UAS-bla HEK 293T (Life Technologies, Carlsbad, CA) cells containing a beta-lactamase reporter-gene under control of Retinoid X receptor-alpha response element were used to screen Tox21 10K library. The cytotoxicity of the Tox21 compound library against the RXR-alpha HEK 293T cell line was tested in parallel by measuring cell viability using CellTiter-Glo assay (Promega Corporation, Madison, WI) in the same wells.
Tox21 Assay Protocol Summary:
RXR-alpha HEK 293T cells were dispensed at 2,000 cells/6 uL of assay medium containing 2% charcoal-stripped FBS using a Multidrop Combi (ThermoFisher Scientific, Waltham, MA) dispenser. The assay was performed in black wall/clear-bottom 1536-well plates (Greiner Bio-One North America Inc. Monroe, NC). Tetraoctyl ammonium bromide was used as a positive control in the cytotoxicity screen. After the assay plates were incubated at 37 C and 5% CO2 for 5 hr, 23 nL of compounds dissolved in DMSO, positive control or DMSO only were transferred to the assay plate by a Pintool station (Kalypsys, San Diego, CA). The assay plates were incubated at 37 C and 5% CO2 for 16 hr. One uL of LiveBLAzer B/G FRET substrate (Life Technologies) was added using a Flying Reagent Dispenser (FRD) (Aurora Discovery, San Diego, CA) and the plates were incubated at room temperature for 2 hr. Fluorescence intensity (405 nm excitation, 460/530 nm emission) was measured using an Envision plate reader (PerkinElmer, Shelton, CT). For cytotoxicity, 4 uL/well of CellTiter-Glo reagent was added into the assay plates using an FRD. After 30 min incubation at room temperature, the luminescence intensity was measured using a ViewLux plate reader (PerkinElmer).
% is scaled to controls: 0 for no effect and ±100 for the full control effect.

SMILES | activity change, negative = cytotoxicity
Cc1c(N)cccc1N | 6.87%
CC(C)(C)C1CCCCC1=O (stereo not given) | 1.91%
Cc1cn([C@@H]2O[C@H](CO)[C@@H](O)[C@@H]2F)c(=O)[nH]c1=O | 9.72% [at 35.3 µM]
CC(C)C[C@H](NC(=O)OCC1c2ccccc2-c2ccccc21)C(=O)O | -0.261%
O=C(C(Cl)Cl)N1CCOC12CCCCC2 | 0.124%
O=C1CCC(C2CCCCC2)CC1 | -4.31%
CCOC(=O)c1cc(=O)c2c(OCC(COc3cccc4oc(C(=O)OCC)cc(=O)c34)OC(=O)[C@@H](N)CCCCN)cccc2o1 | -4.96% [at 35.3 µM]
O=C(O)C(=O)Cc1c[nH]c2ccccc12 | -12.2%
CS(=O)(=O)c1ccc([C@@H](O)[C@@H](CF)NC(=O)C(Cl)Cl)cc1 | 3.98% [at 35.3 µM]
Nc1ccc(Oc2ccc(N)c(N)c2)cc1 | 9.67%
OCC(CBr)(CBr)CBr | -6.39%
CCCC(CCC)(C(=O)OCC)C(=O)OCC | 5.27% [at 35.3 µM]
Oc1ccccc1F | 3.23%
COC(=O)C(C)O (stereo not given) | 9.37%
O=C(O)c1ccccc1Nc1cc(Cl)ccc1C(=O)O | -23.8% [at 15.8 µM]
CN1CCN(N)CC1 | 0.0173% [at 35.3 µM]
Nc1cccc(S(=O)(=O)O)c1 | -16.9%
OCc1ccccc1O | -1.44% [at 35.3 µM]
Cc1ccccc1C(=O)Nc1ccc(C(=O)N2CCCC(O)c3cc(Cl)ccc32)c(C)c1 (stereo not given) | -13.3% [at 35.3 µM]
CN1CCN(c2c(F)cc3c(=O)c(C(=O)O)cn4c3c2SCC4)CC1 | 4.64% [at 35.3 µM]

SMILES | activity change, negative = cytotoxicity
CCCCc1ccc2nc(NC(=O)OC)[nH]c2c1 | 9.02% [at 35.3 µM]
O=C(O)[C@@H]1CSCN1 | 0.194% [at 35.3 µM]
CCc1cc2cc(OC)c(OC)cc2c(Cc2ccccc2)n1 | -3.62% [at 35.3 µM]
CCCCNCCCC | 9.32%
Cc1cc(S(=O)(=O)O)c(N)cc1Cl | 0.328%
C[C@@H]1CN(c2c(F)c(F)c3c(=O)c(C(=O)O)cn(C4CC4)c3c2F)C[C@H](C)N1 | 10.3% [at 15.8 µM]
O=C(O)c1cccc(Cl)c1Cl | -11%
C=O | 3.86%
CC(=O)OC(C)OC(C)=O | -9.54%
COc1nc(C)nc(NC(=O)NS(=O)(=O)c2ccccc2OCCCl)n1 | 4.4%
CO[Si](C)(C)OC | 0.389%
CC(C)C(=O)OC/C=C/c1ccccc1 | -15.3%
CC(C)OC(C)C | -0.669%
CC/C=C\CCOC(=O)C(C)C | -5.23%
COc1cc(C)ccc1C(C)C | 1.06%
CC(=O)N[C@@H](CC(C)C)C(=O)O | 15% [at 35.3 µM]
CN1[C@@H]2CC[C@H]1CC(OC(=O)c1c[nH]c3ccccc13)C2 (stereo not given in full) | -8.94% [at 35.3 µM]
CC(C)=CCCC(C)CCOC=O (stereo not given) | -15.4%
CCOc1ccc(NS(=O)(=O)c2ccc(N)cc2)nn1 | 8.05% [at 35.3 µM]
O=c1oc2c(O)c(O)cc3c(=O)oc4c(O)c(O)cc1c4c23 | 8.17% [at 15.8 µM]
